Experimental data: the supplement of paper PMC10849652
The full data set covers some 7,900 targets. This sample favours those with a hit. About 0.6% of all pairs of compound and target were hits. A number with no mark means an inactive call.

How the values were obtained:
Test in all cases: log2 fold change, soluble protein after heating vs DMSO (PISA); higher = thermal stabilisation; K562 cells, 10 uM, 30 min; active = over 0.2 and 3.5 SD of the protein, either way, in both replicates (recomputed)
[1] = compound: CC[C@@H]1C(=O)N(C)c2cnc(Nc3ccc(C(=O)NC4CCN(C)CC4)cc3OC)nc2N1C1CCCC1
Outline: (§1)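 K562 cells (2×10^6 cells/mL) were treated with 10 μM compound for 30 min, and aliquots were heated for 3 min over 48°C-58°C. Pooled aliquots were extracted in PBS with 0.5% NP-40 at 4°C, and the supernatant after 21,000xg for 90 min was measured by TMTpro 16plex LC-MS/MS with channel sums equalised. Reported thermal stability, relative to control samples and from duplicates, is a log2 fold change.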

volasertib = compound: CC[C@@H]1C(=O)N(C)c2cnc(Nc3ccc(C(=O)N[C@H]4CC[C@H](N5CCN(CC6CC6)CC5)CC4)cc3OC)nc2N1C(C)C [volasertib]
Outline: as §1

[2] = compound: CC[C@H](C)N1C=C(C2=C(C=C(C=C21)C3=CN=C(C=C3)N4CCNCC4)C(=O)NCC5=C(C=C(NC5=O)C)C)C
Outline: as §1

epoxomicin = compound: CC[C@H](C)[C@@H](C(=O)N[C@@H]([C@@H](C)O)C(=O)N[C@@H](CC(C)C)C(=O)[C@]1(CO1)C)NC(=O)[C@H]([C@@H](C)CC)N(C)C(=O)C [epoxomicin]
Outline: as §1

[3] = compound: CCn1c(C(=O)N(C2CC2)C2CC2)cc2c3c(ncn3C)c(Nc3cc(C)n(C)n3)nc21
Outline: as §1

[4] = compound: CCn1cc(-c2ccnc3[nH]c(-c4cccc(CN(C)C)c4)cc23)c(-c2ccc(NC(=O)N(C)C)cc2)n1
Outline: as §1

[5] = compound: CN(C)CC(=O)Nc1ccc2[nH]c(=O)c3ccccc3c2c1
Outline: as §1

rosiglitazone = compound: CN(CCOC1=CC=C(C=C1)C[C@H]2C(=O)NC(=O)S2)C3=CC=CC=N3 (racemic) [rosiglitazone]
Outline: as §1

[6] = compound: CN1C2=C(C3=C1C(=O)N(N=C3)CC4=CC(=CC=C4)N)SC(=C2)S(=O)C
Outline: as §1

[7] = compound: CN1CCC(CNc2ccc3ncc(-c4cccc(OC(F)(F)F)c4)n3n2)CC1
Outline: as §1

saracatinib = compound: CN1CCN(CCOc2cc(OC3CCOCC3)c3c(Nc4c(Cl)ccc5c4OCO5)ncnc3c2)CC1 [saracatinib]
Outline: as §1

sotrastaurin = compound: CN1CCN(c2nc(C3=C(c4c[nH]c5ccccc45)C(=O)NC3=O)c3ccccc3n2)CC1 [sotrastaurin]
Outline: as §1

alvocidib = compound: CN1CC[C@H](c2c(O)cc(O)c3c(=O)cc(-c4ccccc4Cl)oc23)[C@H](O)C1 [alvocidib]
Outline: as §1

Tubastatin A = compound: CN1CCc2c(c3ccccc3n2Cc2ccc(C(=O)NO)cc2)C1 [Tubastatin A]
Outline: as §1

[8] = compound: CNC(=O)C1=CC=CC=C1NC2=NC(=NC=C2Cl)NC3=C(C=C(C=C3)N4CCOCC4)OC
Outline: as §1

defactinib = compound: CNC(=O)c1ccc(Nc2ncc(C(F)(F)F)c(NCc3nccnc3N(C)S(C)(=O)=O)n2)cc1 [defactinib]
Outline: as §1

rucaparib = compound: CNCc1ccc(-c2[nH]c3cc(F)cc4c3c2CCNC4=O)cc1 [rucaparib]
Outline: as §1

[9] = compound: CNc1nc(-c2ccc3c(N)n[nH]c3c2)cc(N2C[C@@H](C(=O)NC3CCCCC3)CC[C@H]2C)n1
Outline: as §1

encorafenib = compound: COC(=O)N[C@@H](C)CNc1nccc(-c2cn(C(C)C)nc2-c2cc(Cl)cc(NS(C)(=O)=O)c2F)n1 [encorafenib]
Outline: as §1

[10] = compound: COC(=O)[C@H](CCSC)NC(=O)C1=C(C=C(C=C1)NC[C@H](CS)N)C2=CC=CC=C2
Outline: as §1

UniProt Q9H267, sequence (Q9H267 whole entry, looked up): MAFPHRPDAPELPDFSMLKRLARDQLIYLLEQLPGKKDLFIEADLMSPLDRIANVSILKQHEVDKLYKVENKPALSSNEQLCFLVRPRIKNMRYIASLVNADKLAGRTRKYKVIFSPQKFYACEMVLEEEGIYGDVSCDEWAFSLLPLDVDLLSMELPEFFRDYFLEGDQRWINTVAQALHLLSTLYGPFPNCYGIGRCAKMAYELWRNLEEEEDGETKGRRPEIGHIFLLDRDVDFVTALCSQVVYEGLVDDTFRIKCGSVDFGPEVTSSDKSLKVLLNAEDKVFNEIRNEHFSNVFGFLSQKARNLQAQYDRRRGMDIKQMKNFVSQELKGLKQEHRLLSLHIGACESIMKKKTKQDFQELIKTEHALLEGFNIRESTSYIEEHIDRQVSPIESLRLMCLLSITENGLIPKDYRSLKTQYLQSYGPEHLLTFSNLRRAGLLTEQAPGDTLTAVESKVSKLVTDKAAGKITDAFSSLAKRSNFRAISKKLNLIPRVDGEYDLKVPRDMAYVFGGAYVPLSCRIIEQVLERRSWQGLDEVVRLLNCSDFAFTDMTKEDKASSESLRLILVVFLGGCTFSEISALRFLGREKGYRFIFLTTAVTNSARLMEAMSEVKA
UniProt A3KMH1, sequence (A3KMH1 whole entry, looked up): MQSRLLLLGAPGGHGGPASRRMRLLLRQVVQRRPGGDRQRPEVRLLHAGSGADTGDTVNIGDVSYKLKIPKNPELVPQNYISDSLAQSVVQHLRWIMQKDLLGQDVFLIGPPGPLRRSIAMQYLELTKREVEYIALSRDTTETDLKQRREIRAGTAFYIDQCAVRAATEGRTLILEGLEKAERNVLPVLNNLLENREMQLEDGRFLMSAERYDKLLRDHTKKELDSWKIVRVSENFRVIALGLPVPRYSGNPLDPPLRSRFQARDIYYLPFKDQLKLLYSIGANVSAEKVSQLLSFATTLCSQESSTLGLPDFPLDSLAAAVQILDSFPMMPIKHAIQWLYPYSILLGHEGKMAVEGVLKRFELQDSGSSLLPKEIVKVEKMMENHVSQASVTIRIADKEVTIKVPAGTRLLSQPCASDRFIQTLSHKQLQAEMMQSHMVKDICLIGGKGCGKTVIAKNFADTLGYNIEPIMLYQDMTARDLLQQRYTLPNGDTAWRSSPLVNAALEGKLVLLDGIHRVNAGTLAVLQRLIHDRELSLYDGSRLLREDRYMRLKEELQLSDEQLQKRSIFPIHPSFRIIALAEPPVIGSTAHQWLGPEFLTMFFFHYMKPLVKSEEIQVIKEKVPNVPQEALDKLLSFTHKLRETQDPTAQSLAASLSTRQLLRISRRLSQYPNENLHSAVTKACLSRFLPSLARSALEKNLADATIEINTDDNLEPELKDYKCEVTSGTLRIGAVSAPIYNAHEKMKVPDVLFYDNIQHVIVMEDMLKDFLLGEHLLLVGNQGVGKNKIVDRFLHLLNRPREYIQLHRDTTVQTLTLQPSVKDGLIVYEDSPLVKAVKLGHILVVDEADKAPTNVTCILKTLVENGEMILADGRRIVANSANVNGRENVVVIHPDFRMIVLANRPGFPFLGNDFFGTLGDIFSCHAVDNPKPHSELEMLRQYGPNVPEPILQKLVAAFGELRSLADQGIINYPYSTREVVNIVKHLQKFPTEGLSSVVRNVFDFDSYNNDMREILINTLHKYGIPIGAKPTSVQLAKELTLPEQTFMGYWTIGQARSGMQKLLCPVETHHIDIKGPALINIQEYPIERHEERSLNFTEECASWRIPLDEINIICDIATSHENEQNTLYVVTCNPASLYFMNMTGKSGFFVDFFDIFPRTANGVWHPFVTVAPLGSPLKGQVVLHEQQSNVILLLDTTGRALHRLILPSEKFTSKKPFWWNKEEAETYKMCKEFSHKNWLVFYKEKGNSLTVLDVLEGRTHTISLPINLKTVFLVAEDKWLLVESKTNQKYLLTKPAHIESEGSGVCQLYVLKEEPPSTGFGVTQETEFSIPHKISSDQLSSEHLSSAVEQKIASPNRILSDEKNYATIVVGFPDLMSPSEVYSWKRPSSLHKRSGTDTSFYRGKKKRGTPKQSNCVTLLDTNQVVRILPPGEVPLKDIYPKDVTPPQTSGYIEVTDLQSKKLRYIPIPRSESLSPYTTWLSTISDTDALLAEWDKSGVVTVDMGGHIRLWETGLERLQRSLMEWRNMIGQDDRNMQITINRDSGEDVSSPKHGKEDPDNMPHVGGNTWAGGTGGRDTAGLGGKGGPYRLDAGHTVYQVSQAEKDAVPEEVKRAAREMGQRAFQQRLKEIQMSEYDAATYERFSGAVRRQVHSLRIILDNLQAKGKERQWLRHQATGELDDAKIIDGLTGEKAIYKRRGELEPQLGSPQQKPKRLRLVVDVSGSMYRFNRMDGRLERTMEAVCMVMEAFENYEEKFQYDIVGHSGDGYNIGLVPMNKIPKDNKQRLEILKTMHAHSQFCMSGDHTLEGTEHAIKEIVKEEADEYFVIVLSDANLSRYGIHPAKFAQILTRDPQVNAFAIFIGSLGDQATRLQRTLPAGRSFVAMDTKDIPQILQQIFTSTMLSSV
UniProt Q9Y385, sequence (Q9Y385 whole entry, looked up): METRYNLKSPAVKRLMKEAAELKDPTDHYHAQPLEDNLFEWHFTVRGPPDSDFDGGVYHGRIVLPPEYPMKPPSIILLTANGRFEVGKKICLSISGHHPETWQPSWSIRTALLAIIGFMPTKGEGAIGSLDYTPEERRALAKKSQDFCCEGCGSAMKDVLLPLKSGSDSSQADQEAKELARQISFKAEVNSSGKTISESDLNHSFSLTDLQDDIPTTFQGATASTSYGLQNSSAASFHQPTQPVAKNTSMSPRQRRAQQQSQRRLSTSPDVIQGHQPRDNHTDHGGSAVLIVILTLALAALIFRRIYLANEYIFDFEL
UniProt Q9BUB7, sequence (Q9BUB7 whole entry, looked up): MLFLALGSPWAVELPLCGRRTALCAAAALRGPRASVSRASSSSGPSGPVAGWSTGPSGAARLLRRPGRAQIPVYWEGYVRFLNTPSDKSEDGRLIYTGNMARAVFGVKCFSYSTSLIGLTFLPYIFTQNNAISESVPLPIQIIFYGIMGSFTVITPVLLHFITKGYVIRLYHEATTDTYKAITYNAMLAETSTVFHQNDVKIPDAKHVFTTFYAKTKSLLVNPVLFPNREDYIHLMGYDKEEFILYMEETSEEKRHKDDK
UniProt Q9BV38, sequence (Q9BV38 whole entry, looked up): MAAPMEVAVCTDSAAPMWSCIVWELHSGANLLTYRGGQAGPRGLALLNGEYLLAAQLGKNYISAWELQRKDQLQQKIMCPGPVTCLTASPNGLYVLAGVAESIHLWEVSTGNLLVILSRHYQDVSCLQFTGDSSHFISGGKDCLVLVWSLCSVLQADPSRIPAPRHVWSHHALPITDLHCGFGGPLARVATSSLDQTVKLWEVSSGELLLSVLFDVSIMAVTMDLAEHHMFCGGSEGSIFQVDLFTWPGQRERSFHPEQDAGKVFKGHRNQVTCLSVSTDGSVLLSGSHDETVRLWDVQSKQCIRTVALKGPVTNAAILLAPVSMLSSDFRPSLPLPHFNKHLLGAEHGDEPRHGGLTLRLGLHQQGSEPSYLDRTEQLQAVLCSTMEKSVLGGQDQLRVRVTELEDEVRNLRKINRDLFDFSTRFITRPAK
UniProt P22314, sequence (P22314 whole entry, looked up): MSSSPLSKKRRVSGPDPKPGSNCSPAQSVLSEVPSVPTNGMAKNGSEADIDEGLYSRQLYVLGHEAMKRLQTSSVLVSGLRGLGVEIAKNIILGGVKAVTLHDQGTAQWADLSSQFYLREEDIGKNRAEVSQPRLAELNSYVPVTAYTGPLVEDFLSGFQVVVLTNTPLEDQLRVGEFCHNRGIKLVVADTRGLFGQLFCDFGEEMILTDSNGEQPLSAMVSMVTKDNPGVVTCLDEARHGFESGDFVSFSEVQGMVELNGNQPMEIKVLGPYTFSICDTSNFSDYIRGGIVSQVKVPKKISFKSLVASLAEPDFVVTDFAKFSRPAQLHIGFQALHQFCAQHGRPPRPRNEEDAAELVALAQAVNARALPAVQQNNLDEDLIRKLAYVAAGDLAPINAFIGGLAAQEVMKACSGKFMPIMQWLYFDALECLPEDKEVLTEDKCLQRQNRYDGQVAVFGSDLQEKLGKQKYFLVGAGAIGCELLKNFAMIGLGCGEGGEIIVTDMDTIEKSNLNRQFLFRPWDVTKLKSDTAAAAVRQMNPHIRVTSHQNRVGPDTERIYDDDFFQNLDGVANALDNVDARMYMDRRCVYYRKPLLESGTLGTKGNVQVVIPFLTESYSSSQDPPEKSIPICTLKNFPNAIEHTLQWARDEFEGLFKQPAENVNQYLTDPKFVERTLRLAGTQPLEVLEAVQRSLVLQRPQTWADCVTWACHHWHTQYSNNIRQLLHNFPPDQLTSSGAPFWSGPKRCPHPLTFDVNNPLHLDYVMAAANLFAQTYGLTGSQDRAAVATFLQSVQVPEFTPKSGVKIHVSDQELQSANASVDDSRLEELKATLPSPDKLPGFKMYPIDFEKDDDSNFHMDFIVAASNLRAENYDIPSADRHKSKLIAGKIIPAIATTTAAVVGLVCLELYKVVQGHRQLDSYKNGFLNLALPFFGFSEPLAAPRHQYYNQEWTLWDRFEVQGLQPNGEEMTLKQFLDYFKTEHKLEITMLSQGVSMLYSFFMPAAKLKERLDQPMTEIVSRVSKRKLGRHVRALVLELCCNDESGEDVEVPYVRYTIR
UniProt Q8TBZ6, sequence (Q8TBZ6 whole entry, looked up): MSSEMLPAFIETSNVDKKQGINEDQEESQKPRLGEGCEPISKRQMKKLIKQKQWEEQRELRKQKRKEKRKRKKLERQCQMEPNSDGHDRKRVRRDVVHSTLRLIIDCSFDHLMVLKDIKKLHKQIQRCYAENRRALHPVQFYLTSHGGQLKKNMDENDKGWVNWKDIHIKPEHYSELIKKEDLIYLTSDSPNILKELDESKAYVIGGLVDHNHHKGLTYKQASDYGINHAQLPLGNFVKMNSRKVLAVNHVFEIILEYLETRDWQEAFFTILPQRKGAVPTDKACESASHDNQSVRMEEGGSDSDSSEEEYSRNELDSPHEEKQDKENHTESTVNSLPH

Row | Target | log2 fold change [1] | log2 fold change (volasertib) | log2 fold change [2] | log2 fold change (epoxomicin) | log2 fold change [3] | log2 fold change [4] | log2 fold change [5] | log2 fold change (rosiglitazone) | log2 fold change [6] | log2 fold change [7] | log2 fold change (saracatinib) | log2 fold change (sotrastaurin) | log2 fold change (alvocidib) | log2 fold change (Tubastatin A) | log2 fold change [8] | log2 fold change (defactinib) | log2 fold change (rucaparib) | log2 fold change [9] | log2 fold change (encorafenib) | log2 fold change [10]
1 | TRMT10A (UniProt Q8TBZ6) | 0.016 | -0.013 | 0.033 | 0.003 | -0.026 | -0.037 | 0.047 | 0.034 | -0.135 | -0.075 | -0.028 | -0.024 | -0.12 | -0.038 | 0.054 | -0.06 | 0.016 | 0.032 | 0.026 | 0.036
2 | UFL1 (UniProt O94874) | -0.063 | -0.351 (active) | 0.086 | 0.004 | -0.06 | -0.023 | 0.054 | 0.06 | 0.04 | -0.089 | -0.033 | -0.035 | 0.027 | 0.076 | 0.018 | -0.045 | 0.1 | 0 | 0.121 | -0.119
3 | VWA8 (UniProt A3KMH1) | -0.027 | -0.071 | 0.048 | -0.005 | 0.002 | -0.094 | 0.056 | 0.024 | -0.01 | -0.034 | -0.012 | -0.003 | -0.046 | 0.072 | 0.006 | -0.017 | 0.008 | -0.013 | 0.003 | -0.049
4 | VPS33B (UniProt Q9H267) | -0.129 | -0.378 | 0.284 (active) | 0.022 | -0.065 | -0.039 | 0.048 | 0.073 | 0.091 | -0.218 | -0.088 | -0.117 | -0.008 | 0.039 | -0.071 | -0.078 | 0.196 | 0.052 | 0.111 | -0.058
5 | TNPO2 (UniProt O14787) | -0.176 | -0.36 (active) | 0.106 | 0.029 | -0.031 | -0.027 | 0.111 | 0.068 | 0.016 | 0.06 | 0.066 | -0.055 | -0.188 | 0.03 | 0.013 | -0.188 | -0.051 | 0.054 | 0.133 | -0.079
6 | UBE2J1 (UniProt Q9Y385) | -0.073 | -0.165 | 0.07 | 0.248 | -0.024 | 0.014 | 0.01 | 0.003 | -0.083 | -0.006 | 0.019 | -0.016 | -0.073 | 0.26 | -0.046 | -0.133 | 0.048 | 0.204 | 0.001 | 0.035
7 | TMEM70 (UniProt Q9BUB7) | 0.005 | 0.064 | -0.017 | 0.001 | 0.257 (active) | -0.055 | 0.001 | 0.021 | -0.048 | -0.288 (active) | 0.106 | 0.028 | 0.015 | 0.011 | 0.142 | -0.004 | -0.057 | -0.001 | 0.009 | 0
8 | VTI1B (UniProt Q9UEU0) | -0.028 | -0.066 | -0.037 | -0.057 | 0.036 | -0.018 | -0.009 | 0.006 | 0.018 | -0.331 (active) | 0.041 | 0.07 | 0.055 | -0.046 | -0.008 | 0.005 | 0.004 | -0.091 | 0 | 0.046
9 | VPS18 (UniProt Q9P253) | -0.22 | -0.398 (active) | 0.086 | -0.019 | -0.009 | -0.059 | 0.046 | 0.042 | 0.005 | -0.231 | -0.034 | -0.156 | -0.118 | -0.052 | -0.003 | -0.068 | 0.099 | 0.029 | 0.031 | -0.076
10 | VPS13B (UniProt Q7Z7G8) | -0.01 | -0.088 | 0.004 | 0.019 | -0.016 | -0.008 | -0.028 | 0.011 | -0.053 | -0.109 | 0.033 | 0.016 | -0.003 | 0.032 | -0.002 | 0.009 | -0.039 | -0.016 | 0.031 | -0.01
11 | UBA1 (UniProt P22314) | -0.236 | -0.543 (active) | 0.133 | 0.044 | -0.098 | -0.008 | 0.115 | 0.132 | 0.023 | -0.02 | -0.048 | -0.17 | -0.127 | -0.052 | 0.015 | -0.058 | -0.019 | 0.055 | 0.149 | -0.057
12 | WDR18 (UniProt Q9BV38) | 0.034 | -0.1 | 0.022 | 0.016 | 0.039 | -0.026 | -0.017 | 0.007 | 0.018 | -0.002 | 0.057 | -0.001 | -0.027 | 0.008 | -0.032 | -0.051 | -0.009 | -0.038 | 0.001 | 0.003
13 | VPS52 (UniProt Q8N1B4) | -0.107 | -0.383 (active) | 0.153 | 0.092 | 0.012 | 0.006 | -0.021 | 0.094 | 0.037 | -0.027 | -0.012 | -0.107 | -0.061 | 0.074 | -0.047 | -0.031 | 0.121 | -0.01 | 0.02 | -0.072
14 | TNPO3 (UniProt Q9Y5L0) | -0.182 | -0.406 (active) | 0.039 | 0.041 | 0.002 | -0.075 | 0.041 | 0.046 | -0.036 | -0.128 | 0.034 | -0.075 | -0.114 | -0.03 | -0.011 | -0.067 | 0 | -0.013 | 0.032 | -0.003
15 | TMEM263 (UniProt Q8WUH6) | -0.462 (active) | -0.5 | -0.03 | 0.005 | -0.004 | -0.105 | 0.024 | 0.015 | -0.057 | -1.32 (active) | 0.027 | -0.046 | 0.025 | -0.049 | -0.161 | 0.007 | -0.031 | -0.057 | 0.015 | -0.015
16 | UBXN10 (UniProt Q96LJ8) | -0.057 | -0.319 | 0.156 | 0.127 | 0.034 | 0.014 | -0.088 | 0.009 | 0.087 | -0.103 | 0.111 | 0.122 | -0.021 | 0.036 | -0.152 | 0.254 | -0.05 | -0.049 | -0.074 | 0.014
